Common to all, as to details: mRNA level, 48 h; actives raise or lower the signal
Read-out in experiment [1]: Hypoxia-inducible factor 1-alpha (Homo sapiens) (UniProt Q16665)
In words: LTEA_HepaRG_HIF1A: Life Technologies and Expression Analysis (LTEA) Assay for Hypoxia-inducible factor 1 (HIF1A) Trancription factor using HepaRG (AID 2283503). The method, boiled down:
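HIF1A transcript level read by qRT-PCR (ACTB, GAPDH, POLR2A normalization) after 48 h chemical exposure of HepaRG cultures. Eight half-log concentrations, top 100 uM, 0.5% DMSO vehicle, duplicates; bidirectional curve fit against DMSO baseline.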

Read-out in experiment [2]: 3-Hydroxy-3-Methylglutaryl-CoA Synthase 2 (HMGCS2), HMGCS2 (gene 3158)
In words: LTEA_HepaRG_HMGCS2: Life Technologies and Expression Analysis (LTEA) Assay for 3-Hydroxy-3-Methylglutaryl-CoA Synthase 2 (HMGCS2) using HepaRG (AID 2283504). The method, boiled down:
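Expression of HMGCS2 in human HepaRG liver cells is measured by qRT-PCR 48 h after dosing (highest 100 uM, half-log series, 0.5% DMSO). Values come from bidirectional concentration-response fitting with DMSO as baseline.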

Read-out in another experiment: HGF (gene 3082)
The experiment can be described thus: LTEA_HepaRG_HGF: Life Technologies and Expression Analysis (LTEA) Assay for Hepatocyte Growth Facto (HGF) using HepaRG (AID 2283505). The method, boiled down:
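Gain or loss of HGF mRNA in human HepaRG liver cells after 48 h chemical exposure; eight concentrations up to 100 uM with 0.5% DMSO vehicle, quantified by TaqMan qRT-PCR.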

Read-out in experiment [3]: Insulin Like Growth Factor 1 (IGF1), IGF1 (gene 3479)
The experiment can be described thus: LTEA_HepaRG_IGF1: Life Technologies and Expression Analysis (LTEA) Assay for Insulin Like Growth Factor 1 (IGF1) using HepaRG (AID 2283506). In a few lines:
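Expression measured by TaqMan qRT-PCR on a Fluidigm array, with three housekeeping genes for normalisation, after 48 h treatment of HepaRG cells. Top concentration 100 uM with half-log steps, 0.5% DMSO vehicle, bidirectional fit.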

Read-out in experiment [4]: Intercellular Adhesion Molecule 1 (ICAM1), ICAM1 (gene 3383)
In words: LTEA_HepaRG_ICAM1: Life Technologies and Expression Analysis (LTEA) Assay for Intercellular Adhesion Molecule 1 (ICAM1) using HepaRG (AID 2283507). In a few lines:
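Gain or loss of transcript in HepaRG hepatic cells is quantified by qRT-PCR after 48 h chemical exposure (up to 100 uM, half-log steps), with DMSO as baseline.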

Read-out in experiment [5]: Insulin-like growth factor-binding protein 1 (IGFBP1), IGFBP1 (gene 3484)
In words: LTEA_HepaRG_IGFBP1: Life Technologies and Expression Analysis (LTEA) Assay for Insulin-like growth factor-binding protein 1 (IGFBP1) using HepaRG (AID 2283508). The method, boiled down: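 mRNA induction or loss was quantified by qRT-PCR after 48 h chemical exposure of human HepaRG cells, with 0.5% DMSO as vehicle and baseline. Concentration-response over eight points up to 100 uM.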

Read-out in experiment [6]: Interleukin 6 (IL6), IL6 (gene 3569)
In words: LTEA_HepaRG_IL6: Life Technologies and Expression Analysis (LTEA) Assay for Interleukin 6 (IL6) using HepaRG (AID 2283509). In a few lines:
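qRT-PCR read-out of IL6 transcript, normalized to three housekeeping genes, after 48 h chemical exposure of HepaRG cells; 8-point half-log series, top 100 uM, 0.5% DMSO vehicle. Bidirectional curve fitting against DMSO baseline.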

Read-out in experiment [7]: Interleukin 6 Receptor (IL6R), IL6R (gene 3570)
In words: LTEA_HepaRG_IL6R: Life Technologies and Expression Analysis (LTEA) Assay for Interleukin 6 Receptor (IL6R) using HepaRG (AID 2283510).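 On AC50: differentiated human HepaRG liver cells in serum-free induction medium; TaqMan qRT-PCR signal normalized to ACTB GAPDH and POLR2A housekeeping genes.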 In a few lines: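 IL6R transcript level by qRT-PCR after 48 h chemical exposure (8-point, half-log, max 100 uM, 0.5% DMSO vehicle) of HepaRG cells in serum-free induction medium. Normalized to three housekeeping genes; curves fitted in both directions relative to DMSO.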

Read-out in experiment [8]: Potassium channel subfamily K member 1 (KCNK1), KCNK1 (gene 3775)
In words: LTEA_HepaRG_KCNK1: Life Technologies and Expression Analysis (LTEA) Assay for Potassium channel subfamily K member 1 (KCNK1) using HepaRG (AID 2283511). The method, boiled down: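 HepaRG, 48 h exposure, 8-pt half-log series top 100 uM, 0.5% DMSO vehicle, duplicates. Readout: KCNK1 transcript by qRT-PCR (Fluidigm array), housekeeping-normalized; bidirectional curve fit relative to DMSO baseline.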

Read-out in experiment [9]: Keratin 19 (KRT19), KRT19 (gene 3880)
The experiment can be described thus: LTEA_HepaRG_KRT19: Life Technologies and Expression Analysis (LTEA) Assay for Keratin 19 (KRT19) using HepaRG (AID 2283512). In a few lines: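 Gene-expression endpoint in the human liver line HepaRG after 48 h exposure to up to 100 uM test chemical with 0.5% DMSO vehicle; KRT19 mRNA by qRT-PCR, analyzed bidirectionally versus DMSO.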

The structures appear in SMILES notation. Calls of active or inactive are those of the source. How the source made its calls: active means hit-call score of the fitted dose curve at least 0.9, where 1 is the maximum; inactive means score below 0.9.

Sequence of Hypoxia-inducible factor 1-alpha (Homo sapiens) (Q16665 whole entry, looked up): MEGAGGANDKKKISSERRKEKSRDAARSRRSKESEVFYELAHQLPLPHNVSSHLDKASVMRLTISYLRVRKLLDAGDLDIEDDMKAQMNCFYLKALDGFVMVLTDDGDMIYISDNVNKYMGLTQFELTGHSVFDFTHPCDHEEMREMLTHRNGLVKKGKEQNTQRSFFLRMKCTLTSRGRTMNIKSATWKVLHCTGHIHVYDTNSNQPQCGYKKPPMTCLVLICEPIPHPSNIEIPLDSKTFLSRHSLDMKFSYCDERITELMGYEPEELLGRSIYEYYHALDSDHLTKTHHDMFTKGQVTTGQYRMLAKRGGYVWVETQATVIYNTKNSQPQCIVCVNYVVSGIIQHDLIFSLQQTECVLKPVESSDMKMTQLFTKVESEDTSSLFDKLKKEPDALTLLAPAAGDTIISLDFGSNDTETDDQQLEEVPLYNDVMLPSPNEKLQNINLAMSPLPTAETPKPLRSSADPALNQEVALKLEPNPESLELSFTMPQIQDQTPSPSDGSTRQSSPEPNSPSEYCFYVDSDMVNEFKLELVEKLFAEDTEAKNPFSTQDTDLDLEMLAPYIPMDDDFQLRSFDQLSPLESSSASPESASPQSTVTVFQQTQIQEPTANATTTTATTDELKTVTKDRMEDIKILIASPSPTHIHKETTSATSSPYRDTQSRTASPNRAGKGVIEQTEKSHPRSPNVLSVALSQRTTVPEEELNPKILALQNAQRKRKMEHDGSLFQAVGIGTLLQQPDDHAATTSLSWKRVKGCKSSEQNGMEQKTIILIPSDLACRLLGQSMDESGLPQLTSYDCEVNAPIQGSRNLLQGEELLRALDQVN

For `CN(C)c1ccc(N=NS(=O)(=O)O)cc1`, the molecule was called inactive (in experiment [1]; in experiment [2]; with HGF (gene 3082); in [4]; in [6]; in experiment [8]). Also, the AC50 was 26.2 µM (active) in experiment [3], 75.3 µM (active) in experiment [5], 22.3 µM (active) in [7] and 18.9 µM (active) in experiment [9].
Take `O=c1n(CC2CO2)c(=O)n(CC2CO2)c(=O)n1CC1CO1` (stereo unspecified): the molecule was classed as inactive (in experiment [1]; in the experiment with HGF (gene 3082); in [3]; in experiment [4]; in experiment [5]; in experiment [7]). Further, the result in [8] and in [9] was inactive. In [6], the concentration at half-maximal activity (AC50) is 50 µM (active).
In the case of `CCN(C(=O)c1cc(C)cc(OC[C@H](C)Nc2ccncc2)c1)C(C)C`, the outcome in experiment [1], in experiment [4], in [5], in experiment [7] and in experiment [8] was inactive. Also, the AC50 is 33.8 µM (active) with HGF (gene 3082), 33.8 µM (active) in [3], 33.8 µM (active) in [6] and 19.3 µM (active) in [9].
For the molecule `O=c1[nH]c2ccc(S(=O)CCN3CCC(Cc4ccc(F)cc4)CC3)cc2o1` (stereo unspecified), the call (in [1]; with HGF (gene 3082); in experiment [3]; in [4]; in [7]; in experiment [8]) was inactive. Besides, the half-maximal activity concentration (AC50) is 89.7 µM (active) in [5], 63 µM (active) in [6] and 67.3 µM (active) in experiment [9].
As for `C1N2CN3CN1CN(C2)C3`, the outcome (in [1]; in experiment [2]; with HGF (gene 3082); in experiment [3]; in experiment [4]; in experiment [5]) was inactive. Further, the result in [6], in experiment [7], in [8] and in experiment [9] was inactive.
In the case of `CCn1nc(Cc2ccccc2)cc1C1CCN(C[C@H]2C[C@H](N(C)[C@@H](C(=O)O)C(C)C)C[C@@H]2c2cccc(F)c2)CC1`, the molecule was classed as inactive (in experiment [1]; in the experiment with HGF (gene 3082); in experiment [6]; in experiment [7]; in [8]). Further, the half-maximal activity concentration (AC50) in [2] is 50 µM (active); in [3], 37.7 µM (active); in [4] it was 50 µM (active); in experiment [5], 73.6 µM (active); in experiment [9] it was 34.9 µM (active).
As for `CC(C)c1cccc(C(C)C)c1N1C(=O)c2ccc(O)cc2C1=O`, the result in experiment [1], in experiment [3], in [4], in experiment [5], in experiment [6] and in [7] was inactive. Also, the molecule was classed as inactive in experiment [8]. The AC50 with HGF (gene 3082) is 93 µM (active); in experiment [9], 88.7 µM (active).
For the molecule `COc1ccc(/C=C/S(=O)(=O)NC(=O)c2ccc(C)cc2Cl)cc1`, the call (in experiment [1]; with HGF (gene 3082); in experiment [3]; in experiment [4]; in experiment [5]; in [6]) was inactive. Also, the result in experiment [7], in experiment [8] and in [9] was inactive.
As for `O=C1OC(=O)C2C3C=CC(C3)C12` (stereo unspecified), the result (in experiment [1]; in experiment [2]; with HGF (gene 3082); in experiment [3]; in experiment [4]; in experiment [5]) was inactive. Moreover, the molecule was classed as inactive in experiment [6], in experiment [7], in experiment [8] and in [9].
With `O=C(O)CCN(C1(C(=O)NO)CCCC1)S(=O)(=O)c1ccc(Oc2ccc(F)cc2)cc1`, the molecule was called inactive (in experiment [1]; with HGF (gene 3082); in [3]; in [4]; in experiment [5]; in [6]). Further, the call in [7], in [8] and in experiment [9] was inactive.
Turning to `Oc1ccc2c(c1)-c1ccccc1C2`, the molecule was called inactive (in [1]; in experiment [2]; with HGF (gene 3082); in experiment [3]; in [4]; in experiment [5]). Also, the molecule was called inactive in experiment [6], in [7] and in [8]. In addition, in experiment [9], the half-maximal activity concentration (AC50) is 25 µM (active).
Turning to `CC(C)CCCCCCCOC(=O)CCCCC(=O)OCCCCCCCC(C)C`, the outcome (in [1]; with HGF (gene 3082); in experiment [3]; in experiment [4]; in [5]; in experiment [6]) was inactive. In addition, the molecule was classed as inactive in experiment [7], in experiment [8] and in experiment [9].
As to `O=C(O)c1cccc(Oc2ccccc2)c1`, the result (in experiment [1]; with HGF (gene 3082); in experiment [3]; in experiment [4]; in [5]; in experiment [6]) was inactive. Also, the result in experiment [7], in [8] and in experiment [9] was inactive.
For `CCOC(=O)CC(CC(=O)OCC)(OC(C)=O)C(=O)OCC`, the result (in experiment [1]; in experiment [2]; with HGF (gene 3082); in [3]; in experiment [4]; in experiment [5]) was inactive. Further, the molecule was called inactive in experiment [6], in [7], in experiment [8] and in experiment [9].
For `Cc1[nH]cnc1C[C@H]1CCc2c(C)c3ccccc3n2C1=O`, the concentration at half-maximal activity (AC50) in [1] was 24.3 µM (active); with HGF (gene 3082) it was 10.2 µM (active); in [3] it was 17.8 µM (active); in experiment [4] it was 35.9 µM (active); in experiment [5], 37.2 µM (active); in experiment [6], 84 µM (active). The half-maximal activity concentration (AC50) in [7] was 79.3 µM (active); in experiment [8], 58.7 µM (active); in [9], 11.5 µM (active).
Take `COc1ccc(-n2nc(C(F)F)cc2-c2ccc(S(C)=O)cc2)cc1` (stereo unspecified): the molecule was classed as inactive (in [1]; with HGF (gene 3082); in [3]; in experiment [4]; in experiment [5]; in experiment [6]). The molecule was classed as inactive in [7], in experiment [8] and in experiment [9].
As to `CC(C)=CCCC(C)CCO` (stereo unspecified), the result (in experiment [1]; with HGF (gene 3082); in experiment [3]; in experiment [4]; in [5]; in [6]) was inactive. The molecule was called inactive in [7], in experiment [8] and in experiment [9].
`Cc1c(-c2cccnc2)c2ccccc2n1CCCCC(=O)O`: the molecule was called inactive (in experiment [1]; in the experiment with HGF (gene 3082); in experiment [3]; in experiment [4]; in experiment [5]; in experiment [6]). Further, the result in experiment [7], in [8] and in [9] was inactive.
For the molecule `Cc1ccc(S(=O)(=O)O)cc1C`, the call (in experiment [1]; with HGF (gene 3082); in experiment [3]; in experiment [4]; in experiment [5]; in experiment [6]) was inactive. In addition, the call in experiment [7], in [8] and in [9] was inactive.
`CCCCC(CC)COC(=O)c1ccc(C(=O)OCC(CC)CCCC)cc1` (stereo unspecified): the call (in [1]; in the experiment with HGF (gene 3082); in [3]; in experiment [4]; in [5]; in experiment [6]) was inactive. The result in [7], in experiment [8] and in [9] was inactive.

By AC50 is commonly meant the concentration giving half of the maximal activity seen.

For the origin of these results see PubChem BioAssay (EPA / NIEHS).
